Source: PubChem BioAssay
Compounds with a hit are over-represented: about 18% of the library has one in this group of screens.
IL-1B inflam inh: inhibitors of inflammasome signaling (IL-1 beta secretion); AID 743279; activity change, % at 57.5 µM; THP-1 LPS/ATP IL-1B secretion, AlphaLISA, 16 h; hits give low values; 4.7% of 360,000 active; in the data active = activity change below about -50%; inconclusive = mostly about -30% to -49%
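THP-1 cells pretreated 1 hr with compounds (up to 57.5 uM final), then stimulated with LPS (250 ng/mL final) plus ATP (1.25 mM final); secreted IL-1B measured by AlphaLISA after 16 hr, decreased signal indicating inhibition.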
DT40 TDP1 no CPT: qHTS for Inhibitors of human tyrosyl-DNA phosphodiesterase 1 (TDP1): qHTS in cells in absence of CPT; DT40 Tdp1-/- hTDP1 cells, no CPT, ATP luminescence, 48 h; Potency, µM (titrated, usually from 46.2 µM), actives largely listed as inhibitors; 15% of 420,000 active; AID 686978, 2013; note: nearly all actives have a fitted effect of over 55% in size
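Cells were dispensed at 400 per well, compounds added by pin tool, plates incubated ≥48 hr at 37 °C, then CellTiter-Glo added for 30 min at room temperature before luminescence reading. Line: DT40 Tdp1-/- complemented with hTDP1; camptothecin omitted.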
HepG2 tox: kills HepG2 cells in TGF-b inhibitor counter-screen | HepG2 CAGA-GFP viability, ATP luminescence, 18 h | Potency, µM (highest dose often 46.1 µM), hits mostly cytotoxic | 0.76% of 410,000 active
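HepG2 CAGA-GFP cells (1000/well, DMEM with 1% FBS) received compound, then TGF-beta at 500 pg/mL final, and were incubated 18 hours at 37 degrees C. Viability was read by CellTiter-Glo luminescence. Media-only wells were set as complete cell-killing and DMSO as no toxicity.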
TDP1 block: inhibitors of human tyrosyl-DNA phosphodiesterase TDP1; Q9NUW8; recombinant TDP1, AlphaScreen DNA substrate cleavage; Potency, µM (titrated, usually from 130 µM), usual class: inhibitors; 0.28% of 350,000 active; note: nearly all actives have a fitted effect of over 40% in size
Target sequence (Q9NUW8 whole entry, looked up): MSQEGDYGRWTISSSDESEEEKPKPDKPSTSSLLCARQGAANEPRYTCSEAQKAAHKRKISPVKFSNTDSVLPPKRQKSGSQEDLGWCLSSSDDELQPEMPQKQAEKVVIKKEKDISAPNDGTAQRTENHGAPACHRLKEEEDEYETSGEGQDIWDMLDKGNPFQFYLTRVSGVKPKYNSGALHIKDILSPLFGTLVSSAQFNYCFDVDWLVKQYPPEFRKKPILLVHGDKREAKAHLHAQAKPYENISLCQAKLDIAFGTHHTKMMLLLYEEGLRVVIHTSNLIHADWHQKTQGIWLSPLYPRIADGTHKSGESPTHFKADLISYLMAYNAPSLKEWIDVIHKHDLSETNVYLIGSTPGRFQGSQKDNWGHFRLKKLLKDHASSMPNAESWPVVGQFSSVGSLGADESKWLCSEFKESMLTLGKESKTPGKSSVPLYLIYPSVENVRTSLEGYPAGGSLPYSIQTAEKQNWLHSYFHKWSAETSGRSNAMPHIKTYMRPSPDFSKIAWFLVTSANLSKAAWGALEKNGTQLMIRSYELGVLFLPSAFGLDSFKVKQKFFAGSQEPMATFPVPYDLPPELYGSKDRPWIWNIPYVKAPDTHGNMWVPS
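Recombinant E. coli-expressed Tdp1 (1 nM) preincubated with compound 15 min at RT, then 5'-biotin/3'-phosphotyrosine-FITC DNA substrate (15 nM) added for 5 min. AlphaScreen beads (10 ug/ml) added, 10 min RT; tyrosine-FITC cleavage read as signal loss.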
TGFb inhibitor: TGF-b pathway inhibition. HepG2 CAGA-GFP TGF-b/SMAD3 reporter, GFP fluorescence, 18 h; TGF-beta stimulated, 500 pg/mL final. Potency, µM (titrated, usually from 46.1 µM), hits mostly inhibitors. 1.2% of 410,000 active; note: nearly all actives have a fitted effect of over 65% in size
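TGF-beta reporter screen: HEPG2 CAGA-GFP, 1% FBS, 500 pg/mL TGF-beta final, 18 h; per-cell GFP summed per well; curves fitted and categorized by class.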
DT40 TDP1 CPT: DT40-hTDP1 cell growth loss with CPT; Potency, µM (doses to about 46.2 µM), usual class: inhibitors; 12% of 420,000 active; chicken DT40 Tdp1-/-;hTDP1 cells + 20 nM CPT, ATP luminescence, 48 h; AID 686979; note: nearly all actives have a fitted effect of over 55% in size
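Chicken DT40 Tdp1-/- cells stably complemented with human TDP1 were seeded at 400 cells/well in medium containing 20 nM camptothecin, exposed to pin-transferred compounds, and grown at 37 °C for at least 48 hr. Viability was read as ATP luminescence.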
Numbers stand for hits; . = inactive; ? = inconclusive; / = no result shown; [ ] = remark or other dose. Unless noted, calls come from the whole dose curve; as a rule, active = well fitted curve in the direction sought with a large enough effect; inconclusive = small, poorly fitted or top-dose-only effect, or another doubt; inactive = no such curve, though single readings can be large; an effect the other way counts as inactive or inconclusive.

SMILES	IL-1B inflam inh	DT40 TDP1 no CPT	HepG2 tox	TDP1 block	TGFb inhibitor	DT40 TDP1 CPT
COc1ccc(-c2nc3c(c(=O)[nH]c(=O)n3Cc3ccccc3)n2Cc2ccccc2)cc1	?	21µM	.	.	?	23µM
COc1ccccc1C(=O)Nc1c(C(=O)N2CCN(c3ccccc3F)CC2)oc2ccccc12	/	16µM	.	.	.	16µM
COC(=O)/C(C#N)=C/c1c(Oc2cccc(C)c2)nc2ccccn2c1=O	.	.	.	.	.	.
COc1ccccc1N1C(=O)c2cccc3c(N(C)CCO)ccc(c23)C1=O	.	?	.	.	.	8.2µM
COc1ccc(NC(=O)c2nc(S(=O)(=O)Cc3ccc(C)cc3)ncc2Cl)cc1	/	2.1µM	8.9µM	.	/	16µM
Cc1ccc2c(CNCc3cccs3)c(C(=O)O)n(Cc3ccc(F)cc3)c2c1	/	5.2µM	.	.	?	6.5µM
O=C(NCc1ccccc1)NC12CC3CC(CC(C3)C1)C2	.	21µM	.	/	.	15µM
Cc1cc(C(=O)OCC(=O)NC(C)c2ccc(F)cc2)c(C)o1 (configuration not stated)	.	.	.	.	?	?
Clc1ccccc1C1CC(c2ccccc2)Nc2ncnn21 (configuration not stated)	.	?	.	.	.	15µM
CC(=O)Nc1cccc(-c2ccnc3c2CC(C(=O)NCC2CC2)O3)c1 (configuration not stated)	.	?	.	/	.	?
CCOc1ccc(-n2c(N)c(C(=O)NCc3ccco3)c3nc4ccccc4nc32)cc1	-96	18µM	.	.	.	21µM
O=C(O)CNC(=O)c1ccc(Sc2ccccc2)c([N+](=O)[O-])c1	.	.	.	.	.	.
CCOc1ccc(C2CC(c3cccc(C)c3)n3ncnc3N2)cc1 (configuration not stated)	.	23µM	.	.	.	13µM
Cc1cccc(N2CCN(CC(O)COc3ccccc3Cl)CC2)c1 (configuration not stated)	.	16µM	.	.	.	?
CCCC(=O)Nc1ccc2oc(-c3ccncc3)nc2c1	.	.	.	.	.	.
O=C(COC(=O)c1cccnc1SCC(=O)NCc1ccccc1)NCc1ccccc1	.	?	.	.	.	23.1µM
COC(=O)c1ccccc1NC(=O)C1CCCO1 (configuration not stated)	.	.	.	.	.	.
Cc1[nH]nc2c1C(c1ccc(-c3ccccc3C#N)o1)C(C#N)=C(N)O2 (configuration not stated)	-55.6	20.6µM	.	.	.	29.1µM
CC(C)(C)c1ccccc1NC(=S)NC1CCCC1	.	?	.	.	.	?
COCCCNC(=O)c1ccc2c3c(onc13)-c1ccccc1C2=O	-98	15µM	.	.	3.2µM	7.3µM
CSc1nc(Cl)cc(Nc2ccccc2N)n1	.	.	.	.	.	.
O=C(COc1ccccc1[N+](=O)[O-])N(Cc1ccco1)c1ccccn1	/	.	.	.	.	.
O=C(NC1CCCCC1)c1ccc(CSc2nc3cccnc3n2Cc2ccccc2)cc1	/	?	.	.	.	?
O=C1C=C(c2ccc(Oc3ccccc3)cc2)C[C@@H](c2ccc(F)cc2)C1	?	?	.	.	?	18µM
COc1ccc(/C=N/n2cnnc2SCc2ccccc2)cc1	.	21µM	.	.	?	?
SMILES	IL-1B inflam inh	DT40 TDP1 no CPT	HepG2 tox	TDP1 block	TGFb inhibitor	DT40 TDP1 CPT
CCCN(CCC)C1=CC(=[N+]2CCCC2)CC(C)(C)C1	?	0.13µM	.	.	?	0.21µM
COC(=O)c1ccc(N2NC(=O)/C(=C/c3cc(OC)c(OC)c(OC)c3)C2=O)cc1	.	.	.	/	.	.
N/C(=N\OC(=O)c1ccc(=O)n(Cc2ccc(Cl)cc2)c1)c1ccccn1	.	?	.	.	.	21µM
O=C(Nc1ccc(Cl)c(S(=O)(=O)N2CCOCC2)c1)c1cn2ccccc2n1	.	?	.	.	.	.
Cc1ccc(N2CCN(C(=O)c3noc4c3COc3ccc(C)cc3-4)CC2)c(C)c1	/	/	.	.	.	/
COc1ccccc1Cc1c(-c2cccc(Br)c2)nc2ccc(Cl)cn12	.	?	.	/	?	?
COc1ccc(Br)cc1/C=C/C(=O)Nc1ccc(C)cc1	-66.9	16.4µM	.	.	?	16.4µM
CCC1CCc2nc3sc(C(=O)Nc4cccc(F)c4)c(N)c3cc2C1 (configuration not stated)	/	2.06µM	.	/	.	3.26µM
Cc1ccc(-n2c3c(c(=O)[nH]c2=O)C(NC(=O)C(C)(C)C)(C(F)(F)F)C(=O)N3)cc1 (configuration not stated)	/	.	.	.	.	.
CN(C)c1ccc(CNC(=O)C2(C)C=CCN2C(=O)c2ccccc2)cc1 (configuration not stated)	/	/	/	.	/	/
O=C1CCCC2CCCCN12 (configuration not stated)	/	/	/	.	/	/
Cc1cccc(OC(C)C(=O)Nc2nc(-c3ccncc3)cs2)c1 (configuration not stated)	.	23µM	.	.	?	?
C=CCC1(CC=C)CCCN1C(=O)C1CCC(=O)N(Cc2ccc(Cl)cc2)C1 (configuration not stated)	.	8.2µM	.	/	.	10µM
CC(C)C[C@H]1CN([C@@H](Cc2ccc(O)cc2)CN2CCC[C@H]2CN2C(=O)C(=O)NC[C@@H]2Cc2ccc(O)cc2)C(=O)C(=O)N1CCc1ccccc1	.	.	/	/	/	.
O=C(Cc1ccc(Cl)cc1)NCC(=O)N1CCN(c2ccccc2)CC1	.	23µM	.	.	?	29µM
NC(=N\N=Cc1ccco1)/C(N)=N/N=Cc1ccco1	.	?	.	/	.	.
Cc1ccc(OCCCN(C)C)c(Br)c1	.	.	.	.	.	.
CCN1CCN(CCOc2ccc(Cl)cc2)CC1	.	.	.	.	.	.
O=[N+]([O-])c1ccc(NC2CCCC2)cc1	.	.	.	.	.	.
CS(=O)(=O)c1ccc(Cl)c(NC(=O)CSc2nnc(-c3cccs3)n2N)c1	.	.	.	.	.	.
O=C1c2cccc3cccc(c23)C(=O)N1c1nccs1	.	.	.	.	.	.
